# Experimental data from PubChem BioAssay (Tox21).
# Values joined by “and” are separate entries in the source; they are usually repeats but may differ in a detail not shown here. Equal values may be shown once. Unmarked numbers belong to inactive results. Inconclusive results are not listed. Where a call stands in place of a potency, no number is given. Active and inactive are the calls of the source. Unless noted, the call rests on the fitted dose curve.
# Experiments:
# [1] = Nuclear factor erythroid 2-related factor 2/antioxidant responsive element (Nrf2/ARE) small molecule agonists: luciferase reporter gene qHTS assay in human keratinocytes (AID 1919969); further: nearly all actives have a fitted effect of over 35% in size; further: potency means the concentration at half of the fitted maximal effect
# [2] = molecular target: Gonadotropin-releasing hormone receptor (Homo sapiens) (UniProt P30968); assay: Human gonadotropin-releasing hormone receptor (GnRHR) small molecule agonists, calcium flux assay in GnRHR-HEK293 cells (AID 1920063); further: nearly all actives have a fitted effect of over 35% in size
# Chain of Gonadotropin-releasing hormone receptor (Homo sapiens) (P30968 whole entry, looked up): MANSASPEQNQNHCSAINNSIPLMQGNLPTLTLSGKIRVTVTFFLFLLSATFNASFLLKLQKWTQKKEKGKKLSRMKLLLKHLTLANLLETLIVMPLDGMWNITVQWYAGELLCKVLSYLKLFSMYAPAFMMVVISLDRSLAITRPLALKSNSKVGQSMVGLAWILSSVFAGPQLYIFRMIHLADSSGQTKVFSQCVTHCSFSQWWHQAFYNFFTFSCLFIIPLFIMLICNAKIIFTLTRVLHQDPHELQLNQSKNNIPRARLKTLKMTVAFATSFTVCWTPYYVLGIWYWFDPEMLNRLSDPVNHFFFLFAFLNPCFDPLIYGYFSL
# In short: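 Calcium flux, agonist mode, human GnRHR stably integrated in HEK293; dye 1 h at 37 C before compound; Ex/Em=480/540 kinetic read, 3 min; 15 concentrations, triplicate.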
# [3] = molecular target: KiSS-1 receptor (Homo sapiens) (UniProt Q969F8); assay: Human kisspeptin (KISS1R) small molecule agonists, calcium flux assay in KISS1R-HEK293 cells (AID 1920064; active means well fitted activation curve with a large enough effect in the repeat runs)
# Chain of KiSS-1 receptor (Homo sapiens) (Q969F8 whole entry, looked up): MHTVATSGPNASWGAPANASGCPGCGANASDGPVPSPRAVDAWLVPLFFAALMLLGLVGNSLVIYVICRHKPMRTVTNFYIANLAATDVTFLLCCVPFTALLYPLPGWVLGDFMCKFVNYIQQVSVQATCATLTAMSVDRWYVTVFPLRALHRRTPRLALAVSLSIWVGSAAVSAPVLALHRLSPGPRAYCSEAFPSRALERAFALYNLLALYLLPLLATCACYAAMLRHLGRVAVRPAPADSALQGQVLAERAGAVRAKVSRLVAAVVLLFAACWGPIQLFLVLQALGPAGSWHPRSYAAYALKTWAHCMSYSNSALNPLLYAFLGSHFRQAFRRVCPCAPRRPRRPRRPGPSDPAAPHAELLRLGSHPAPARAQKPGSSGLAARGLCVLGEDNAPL
# In short: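 Triplicate 15-concentration series were applied to dye-loaded human KISS1R HEK293 cells, and agonist-evoked calcium fluorescence was captured for 3 min.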
# [4] = G protein-coupled receptor (GPCR) small molecule agonists, calcium flux assay: HEK293 wild type cell line counter screen (AID 1920065)
# In short: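 Non-specific calcium responders were flagged by adding DMSO-dissolved compounds to dye-loaded cells and reading 480/540 nm fluorescence each second for 3 min; ATP served as positive control.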
# [5] = p53 small molecule agonists, cell-based qHTS assay with human liver microsomes (AID 1963577);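 further: p53 response element beta-lactamase reporter cells with liver microsomes plus NADPH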
# In short: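 With metabolic activation: human liver microsomes (0.5 mg/mL final) plus NADPH (0.5 mg/mL final) added alongside compounds to p53RE-bla cells; 16 h 37 C exposure; beta-lactamase read by LiveBLAzer fluorescence.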
# [6] = p53 small molecule agonists, cell-based qHTS assay with rat liver microsomes (AID 1963578); further: potency means the concentration at half of the fitted maximal effect
# In short: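 Metabolic activation by rat liver microsomes and NADPH, each 0.5 mg/mL final, added right after compounds to p53RE-bla reporter cells (4,000/well, plated 5 h earlier). 16 h at 37 C, then LiveBLAzer substrate for 2 h at room temperature in the dark; fluorescence read-out.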
# [7] = p53 small molecule agonists, cell-based qHTS assay with rat liver microsomes: qHTS cell viability counter screen (AID 1963580); further: nearly all actives have a fitted effect of over 45% in size; further: potency means the concentration at half of the fitted maximal effect
# In short: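 Cytotoxicity counter screen: intracellular ATP read by CellTiter-Glo luminescence in the p53 reporter wells. HCT-116 p53RE-bla cells were treated for 16 h at 37 C alongside rat liver microsomes and NADPH, each 0.5 mg/mL final.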
# [8] = p53 small molecule agonists, cell-based qHTS assay (AID 1963582; active means well fitted activation curve with a large enough effect in the signal ratio in the repeat runs, not every such curve was filed as active; the % refers to the signal ratio; further: potency means the concentration at half of the fitted maximal effect)
# In short: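 Beta-lactamase reporter cells (p53RE-bla) treated with compounds for 16 h at 37 C; FRET substrate, 2 h, room temperature; fluorescence intensity.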
# [9] = molecular target: Muscarinic acetylcholine receptor M1 (Homo sapiens) (UniProt P11229); assay: Cholinergic receptor muscarinic 1 (CHRM1) small molecule antagonists, cell-based qHTS assay (AID 1963588); further: nearly all actives have a fitted effect of over 40% in size
# Chain of Muscarinic acetylcholine receptor M1 (Homo sapiens) (P11229 whole entry, looked up): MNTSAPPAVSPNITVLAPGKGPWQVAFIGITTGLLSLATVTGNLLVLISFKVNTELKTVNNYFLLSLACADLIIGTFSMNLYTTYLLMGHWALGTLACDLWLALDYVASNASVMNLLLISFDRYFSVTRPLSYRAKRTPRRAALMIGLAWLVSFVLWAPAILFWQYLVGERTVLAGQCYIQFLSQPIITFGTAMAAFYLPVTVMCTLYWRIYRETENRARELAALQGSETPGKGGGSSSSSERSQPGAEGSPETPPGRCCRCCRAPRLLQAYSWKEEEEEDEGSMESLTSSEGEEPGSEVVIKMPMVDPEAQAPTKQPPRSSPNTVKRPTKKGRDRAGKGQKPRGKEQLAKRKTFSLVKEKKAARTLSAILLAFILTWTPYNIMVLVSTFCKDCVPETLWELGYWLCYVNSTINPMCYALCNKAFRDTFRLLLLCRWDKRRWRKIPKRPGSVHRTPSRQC
# In short: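 Compounds were tested at 15 concentrations in three independent runs. Dye-loaded CHRM1-CHO cells were exposed 5 min at room temperature before stimulation by acetylcholine added at 50nM. Intracellular calcium was read kinetically on FDSS for 3 min.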
# [10] = molecular target: Muscarinic acetylcholine receptor M1 (Homo sapiens) (UniProt P11229); assay: Cholinergic receptor muscarinic 1 (CHRM1) small molecule agonists, cell-based qHTS assay (AID 1963589); further: nearly all actives have a fitted effect of over 35% in size
# In short: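 qHTS, 15-point titration, 3 independent runs: compounds pin-transferred onto dye-loaded CHRM1-CHO cells (human M1), calcium fluorescence followed every second to detect agonism.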
# [11] = cAMP Responsive Elements (CRE) small molecule agonists, cell-based qHTS assay (AID 1963590); further: potency means the concentration at half of the fitted maximal effect
# In short: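 Quantitative HTS for CRE agonists: HEK 293T CRE-bla cells, overnight plating, 3 h compound incubation at 37 C/5% CO2, then 2 h room-temperature LiveBLAzer B/G FRET substrate loading.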
# [12] = cAMP Responsive Elements (CRE) small molecule antagonists, cell-based qHTS assay (AID 1963591; active means well fitted inhibition curve with a large enough effect in the signal ratio in the repeat runs, not every such curve was filed as active; the % refers to the signal ratio)
# In short: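 Fluorescence intensity from cleaved LiveBLAzer B/G substrate (2 h, room temperature) quantified CRE-bla activity in HEK 293T cells exposed 3 h to compound with 0.25 uM final NKH477.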
# [13] = molecular target: Beta-2 adrenergic receptor (Homo sapiens) (UniProt P07550); assay: Adrenergic beta2 receptor (ADRB2) small molecule antagonists, cell-based qHTS assay (AID 1963592); further: series mostly up to about 92 µM; nearly all actives have a fitted effect of over 50% in size
# Chain of Beta-2 adrenergic receptor (Homo sapiens) (P07550 whole entry, looked up): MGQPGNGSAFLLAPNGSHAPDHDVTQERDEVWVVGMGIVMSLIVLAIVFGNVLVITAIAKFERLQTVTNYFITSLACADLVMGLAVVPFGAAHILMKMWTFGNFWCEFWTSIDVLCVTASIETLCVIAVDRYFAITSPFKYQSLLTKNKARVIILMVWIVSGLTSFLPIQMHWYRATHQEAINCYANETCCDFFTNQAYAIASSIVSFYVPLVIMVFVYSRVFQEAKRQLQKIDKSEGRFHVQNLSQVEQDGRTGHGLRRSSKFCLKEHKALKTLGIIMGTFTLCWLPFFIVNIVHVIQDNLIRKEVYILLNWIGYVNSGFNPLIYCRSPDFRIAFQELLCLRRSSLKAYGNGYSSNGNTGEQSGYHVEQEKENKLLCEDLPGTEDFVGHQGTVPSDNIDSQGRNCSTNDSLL
# In short: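 Assay format: CHO-ADRB2 cells, 18-20hr seeding at 37C/5% CO2, then compound plus 1nM isoproterenol agonist mix for 0.5hr RT. Homogeneous time-resolved fluorescence cAMP detection after 1hr, expressed as 665/615 nm ratio.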
# [14] = molecular target: Beta-2 adrenergic receptor (Homo sapiens) (UniProt P07550); assay: Adrenergic beta2 receptor (ADRB2) small molecule agonists, cell-based qHTS assay (AID 1963593);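 further: CHO cells stably overexpressing human ADRB2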
# In short: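 CHO cells stably over-expressing ADRB2 were plated overnight at 37C, then dosed with compounds plus a stimulation mix containing 100uM IBMX and 25uM Ro-20-1724 for 0.5hr at room temperature. cAMP was measured by HTRF competition, 1hr.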
# [15] = molecular target: D(2) dopamine receptor (Homo sapiens) (UniProt P14416); assay: Dopamine D2 receptor (DRD2) small molecule antagonists, cell-based qHTS assay (AID 1963595; active means well fitted inhibition curve with a large enough effect in the signal ratio in the repeat runs, with a control signal flat; the % refers to the signal ratio)
# Chain of D(2) dopamine receptor (Homo sapiens) (P14416 whole entry, looked up): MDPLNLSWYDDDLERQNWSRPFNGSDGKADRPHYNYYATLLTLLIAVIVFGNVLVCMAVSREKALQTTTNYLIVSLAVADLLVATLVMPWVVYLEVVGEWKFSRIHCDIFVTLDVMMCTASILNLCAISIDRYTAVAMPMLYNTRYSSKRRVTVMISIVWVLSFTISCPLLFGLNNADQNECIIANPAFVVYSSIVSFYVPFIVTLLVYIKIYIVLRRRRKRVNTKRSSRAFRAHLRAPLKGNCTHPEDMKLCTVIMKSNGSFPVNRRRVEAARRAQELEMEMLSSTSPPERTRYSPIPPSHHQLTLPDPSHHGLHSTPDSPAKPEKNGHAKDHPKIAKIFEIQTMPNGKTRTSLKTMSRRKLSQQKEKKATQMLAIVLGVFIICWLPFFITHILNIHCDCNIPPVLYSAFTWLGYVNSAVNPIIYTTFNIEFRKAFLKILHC
# In short: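 HEK293 cells stably expressing DRD2, preincubated with 0.1 mM Ro20-1724 and compounds 10 min, were stimulated with 200 nM NKH477 plus 12 nM quinpirole for 30 min at room temperature; cAMP measured by HTRF (665/620 nm).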
# [16] = p53 small molecule agonists, cell-based qHTS assay: qHTS cell viability counter screen (AID 1963581); further: nearly all actives have a fitted effect of over 45% in size
# In short: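 Multiplexed with the reporter read, a CellTiter-Glo step (30 min, room temperature) gauges ATP-based viability of HCT-116 p53RE-bla cells after 16 h compound incubation at 37 C.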
# [17] = molecular target: 5-hydroxytryptamine receptor 2A (Homo sapiens) (UniProt P28223); assay: 5-hydroxytryptamine receptor 2A (HTR2A) small molecule antagonists, cell-based qHTS assay (AID 1963586); further: nearly all actives have a fitted effect of over 45% in size
# Chain of 5-hydroxytryptamine receptor 2A (Homo sapiens) (P28223 whole entry, looked up): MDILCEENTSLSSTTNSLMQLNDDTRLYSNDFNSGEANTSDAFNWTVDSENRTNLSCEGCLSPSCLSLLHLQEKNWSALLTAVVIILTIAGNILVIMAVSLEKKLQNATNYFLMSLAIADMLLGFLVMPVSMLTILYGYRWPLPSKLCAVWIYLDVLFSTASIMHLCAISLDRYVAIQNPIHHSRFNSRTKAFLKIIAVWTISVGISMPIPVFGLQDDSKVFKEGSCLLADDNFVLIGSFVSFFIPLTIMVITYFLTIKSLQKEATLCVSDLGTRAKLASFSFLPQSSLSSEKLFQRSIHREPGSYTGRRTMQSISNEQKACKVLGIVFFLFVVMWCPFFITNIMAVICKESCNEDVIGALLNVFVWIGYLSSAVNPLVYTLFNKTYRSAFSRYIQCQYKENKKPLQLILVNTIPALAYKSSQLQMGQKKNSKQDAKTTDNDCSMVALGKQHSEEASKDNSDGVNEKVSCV
# In short: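 CHO cells stably expressing human HTR2A were plated for 18 h at 37 C, then loaded with calcium dye for 1 h. Compounds were preincubated 5 min at room temperature before DOI (4 nM solution) was added. Kinetic fluorescence was read for 3 min.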
# [18] = molecular target: 5-hydroxytryptamine receptor 2A (Homo sapiens) (UniProt P28223); assay: 5-hydroxytryptamine receptor 2A (HTR2A) small molecule agonists, cell-based qHTS assay (AID 1963587); further: nearly all actives have a fitted effect of over 30% in size
# In short: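 Kinetic calcium-flux fluorescence (2 min, 1 sec intervals) after compound addition in agonist mode. HTR2A-CHO cells were cultured 18 h, then dye-loaded 1 h at 37 C.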
# [19] = molecular target: D(2) dopamine receptor (Homo sapiens) (UniProt P14416); assay: Dopamine D2 receptor (DRD2) small molecule agonists, cell-based qHTS assay (AID 1963594); further: nearly all actives have a fitted effect of over 35% in size
# In short: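 cAMP accumulation in DRD2-HEK293 cells measured by HTRF after 1 h detection; compounds added 10 min before NKH477 (200nM […]) forskolin-analogue stimulation, 30 min at room temperature, with Ro20-1724 present at 0.1 mM final.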
# [20] = p53 small molecule agonists, cell-based qHTS assay with human liver microsomes: qHTS cell viability counter screen (AID 1963579); further: nearly all actives have a fitted effect of over 45% in size
# In short: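 Metabolic activation used human liver microsomes and NADPH, both 0.5 mg/mL final, over 16 hours at 37 C on p53RE-bla cells (4,000/well). Cytotoxicity measured by CellTiter-Glo luminescence, 30 min at room temperature.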
SMILES,Potency [1],Potency [2],Potency [3],Potency [4],Potency [5],Potency [6],Potency [7],Potency [8],Potency [9],Potency [10],Potency [11],Potency [12],Potency [13],Potency [14],Potency [15],Potency [16],Potency [17],Potency [18],Potency [19],Potency [20]
CCc1cc2cc(OC)c(OC)cc2c(Cc2ccccc2)n1,inactive,inactive,inactive,inactive,inactive,inactive,inactive,inactive,inactive,inactive,11.9 µM (active),inactive,inactive,inactive,inactive,–,–,–,–,–
O=C1CCC/C=C\CCCCCCCCCC1,54.5 µM (active),inactive,inactive,inactive,inactive,inactive,–,inactive,inactive,inactive,inactive,inactive,inactive,inactive,–,inactive,inactive,inactive,inactive,–
CCCOc1ccc2nc(NC(=O)OC)[nH]c2c1,7.5 µM (active),inactive,inactive,inactive,inactive,inactive,inactive,–,inactive,inactive,–,inactive,inactive,–,inactive,–,inactive,inactive,inactive,–
Cc1cc(Nc2ccc(O)cc2)ccc1N,43.1 µM (active),inactive,inactive,inactive,inactive,–,inactive,inactive,inactive,inactive,inactive,inactive,–,–,–,inactive,inactive,–,–,inactive
CCN(Cc1cccc(S(=O)(=O)O)c1)c1ccc(C(=C2C=CC(=[N+](CC)Cc3cccc(S(=O)(=O)O)c3)C=C2)c2ccccc2S(=O)(=O)[O-])cc1,inactive,inactive,inactive,inactive,inactive,inactive,20.5 µM (active),inactive,inactive,inactive,inactive,inactive,–,–,–,–,inactive,inactive,–,–
Cc1cc(O)ccc1O,24.6 µM (active),inactive,inactive,inactive,inactive,inactive,inactive,–,inactive,inactive,–,–,–,–,–,inactive,inactive,inactive,–,–
COc1ccc(OC(F)(F)F)cc1CN[C@H]1CCCN[C@H]1c1ccccc1,inactive,inactive,inactive,inactive,–,inactive,inactive,inactive,inactive,inactive,–,–,inactive,inactive,–,inactive,inactive,–,–,–
CC1(C)CC(=O)CC(C)(C)N1,inactive,inactive,inactive,inactive,–,inactive,inactive,inactive,inactive,inactive,–,inactive,inactive,–,inactive,inactive,inactive,inactive,inactive,inactive
CNS(=O)(=O)c1cc(C(=O)N2CCC(CCN3C4CCC3CC(n3c(C)nc5ccccc53)C4)(c3cccc(F)c3)CC2)c(Cl)cc1F (configuration not stated),inactive,inactive,inactive,inactive,–,inactive,inactive,–,–,inactive,–,–,inactive,inactive,inactive,inactive,inactive,inactive,inactive,inactive
C=C1CC[C@H](O)CC1=C/C=C1\CCC[C@]2(C)[C@@H]([C@H](C)/C=C/[C@H](C)C(C)C)CC[C@@H]12,21.5 µM (active) and 61.1 µM (active),inactive,inactive,inactive,inactive,–,inactive,–,–,–,–,–,inactive,inactive,inactive,inactive,–,–,inactive,inactive
CCc1c2c(nc3ccc(OC(=O)N4CCC(N5CCCCC5)CC4)cc13)-c1cc3c(c(=O)n1C2)COC(=O)[C@]3(O)CC,inactive,inactive,inactive,inactive,–,0.0178 µM (active),1.26 µM (active),5 µM (active),–,–,inactive,–,–,–,inactive,–,–,–,inactive,inactive
C#C[C@]1(OC(C)=O)CC[C@H]2[C@@H]3CCC4=C/C(=N/O)CC[C@@H]4[C@H]3CC[C@@]21CC,inactive,inactive,inactive,inactive,–,inactive,inactive,–,–,inactive,–,inactive,–,–,inactive,inactive,inactive,inactive,inactive,inactive
NC(=O)c1nc(-c2cccc(-c3cc(F)ccc3OCC(F)(F)C(F)(F)F)c2)n[nH]1,inactive,inactive,inactive,inactive,–,inactive,–,–,inactive,inactive,–,–,inactive,–,inactive,–,inactive,inactive,inactive,inactive
